Inconclusive results are not listed. Calls of active or inactive are those of the source. Unless noted, the call rests on the fitted dose curve.
Legend:
[1] = Nuclear factor erythroid 2-related factor 2/antioxidant responsive element (Nrf2/ARE) small molecule agonists: qHTS cell viability counter screen in human keratinocytes (AID 1919968; active means well fitted curve in the direction sought with a large enough effect in the repeat runs; an effect the other way counts as inactive or inconclusive; further: nearly all actives have a fitted effect of over 55% in size; further: potency means the concentration at half of the fitted maximal effect)
How it was run: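 After a 5 h attachment period, ARE-reporter keratinocytes were dosed with compounds in DMSO and then cultured 23 h at 37 C. Cell viability came from CellTiter-Fluor signal read after a further 1 h.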

[2] = Nuclear factor erythroid 2-related factor 2/antioxidant responsive element (Nrf2/ARE) small molecule agonists: luciferase reporter gene qHTS assay in human keratinocytes (AID 1919969); further: nearly all actives have a fitted effect of over 35% in size; further: potency means the concentration at half of the fitted maximal effect
[3] = target: Gonadotropin-releasing hormone receptor (Homo sapiens) (UniProt P30968); assay: Human gonadotropin-releasing hormone receptor (GnRHR) small molecule agonists, calcium flux assay in GnRHR-HEK293 cells (AID 1920063); further: nearly all actives have a fitted effect of over 35% in size
How it was run: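 We seeded human GnRHR-expressing HEK293 cells for 18 hours, loaded them with calcium dye for an hour at 37 C, added test compounds, and recorded fluorescence intensity kinetically for three minutes.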

[4] = target: KiSS-1 receptor (Homo sapiens) (UniProt Q969F8); assay: Human kisspeptin (KISS1R) small molecule agonists, calcium flux assay in KISS1R-HEK293 cells (AID 1920064; active means well fitted curve in the direction sought with a large enough effect in the repeat runs; an effect the other way counts as inactive or inconclusive)
How it was run: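 Kinetic calcium assay, 1 s sampling over 3 min at Ex/Em 480/540, in HEK293 cells engineered with human KISS1R; compounds delivered in DMSO after 1 h dye loading.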

[5] = G protein-coupled receptor (GPCR) small molecule agonists, calcium flux assay: HEK293 wild type cell line counter screen (AID 1920065)
How it was run: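 Calcium-sensitive dye, loaded 1 h at 37 C into cells cultured 18 h, reports compound-evoked calcium release as fluorescence (Ex/Em 480/540), measured over 3 min. Agonist mode; 15-point titrations, triplicate.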

[6] = p53 small molecule agonists, cell-based qHTS assay with human liver microsomes (AID 1963577);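 further: p53 response element beta-lactamase reporter cells with liver microsomes plus NADPH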
How it was run: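 16 h, 37 C exposure of p53RE-bla cells to compounds with human liver microsomes and NADPH (0.5 mg/mL final each); detection via LiveBLAzer mixture, 2 h dark at room temperature.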

[7] = p53 small molecule agonists, cell-based qHTS assay with rat liver microsomes (AID 1963578)
How it was run: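 With rat liver microsomes and NADPH present (0.5 mg/mL final each), p53RE-bla cells are treated with compound for 16 h at 37 C. LiveBLAzer detection mixture is then applied for 2 h at room temperature in the dark.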

[8] = p53 small molecule agonists, cell-based qHTS assay with human liver microsomes: qHTS cell viability counter screen (AID 1963579); further: nearly all actives have a fitted effect of over 45% in size
How it was run: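 In this multiplexed counter screen, the reporter plates were subsequently treated with CellTiter-Glo so that cell viability, reflected by luminescence, could be recorded for p53RE-bla cells dosed 16 h with compounds under microsomal activation (HLM and NADPH).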

[9] = p53 small molecule agonists, cell-based qHTS assay with rat liver microsomes: qHTS cell viability counter screen (AID 1963580); further: nearly all actives have a fitted effect of over 45% in size
How it was run: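 Viability is assessed in parallel with the p53 reporter read: HCT-116 p53RE-bla cells receive compounds plus rat microsomes and NADPH (0.5 mg/mL final apiece), incubate 16 h at 37 C, and then CellTiter-Glo luminescence is recorded.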

[10] = p53 small molecule agonists, cell-based qHTS assay: qHTS cell viability counter screen (AID 1963581); further: nearly all actives have a fitted effect of over 45% in size; further: potency means the concentration at half of the fitted maximal effect
How it was run: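 Following 5 h attachment, HCT-116 p53RE-bla cells took up compound for 16 h at 37 C; the reporter was read with B/G FRET substrate (2 h RT), and viability then via CellTiter-Glo ATP luminescence.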

[11] = p53 small molecule agonists, cell-based qHTS assay (AID 1963582; active means well fitted activation curve with a large enough effect in the signal ratio in the repeat runs, not every such curve was filed as active; the % refers to the signal ratio)
How it was run: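 In this cell-based concentration-response screen, a p53 response element drives beta-lactamase; cells received DMSO-borne compounds after 5 h culture and were incubated a further 16 h before FRET substrate development.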

[12] = target: 5-hydroxytryptamine receptor 2A (Homo sapiens) (UniProt P28223); assay: 5-hydroxytryptamine receptor 2A (HTR2A) small molecule antagonists, cell-based qHTS assay (AID 1963586); further: nearly all actives have a fitted effect of over 45% in size; further: potency means the concentration at half of the fitted maximal effect
How it was run: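 Antagonist-mode intracellular calcium assay: DOI (4 nM) added after 5 min compound pre-incubation at room temperature to dye-loaded HTR2A-CHO cells. Fluorescence followed for 3 min, sampled every second.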

[13] = target: Muscarinic acetylcholine receptor M1 (Homo sapiens) (UniProt P11229); assay: Cholinergic receptor muscarinic 1 (CHRM1) small molecule antagonists, cell-based qHTS assay (AID 1963588); further: nearly all actives have a fitted effect of over 40% in size; further: potency means the concentration at half of the fitted maximal effect
How it was run: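 CHRM1-CHO calcium-flux assay, antagonist mode. Cells were seeded 18 h, dye-loaded 1 h at 37 C and given compound for 5 min at RT, then acetylcholine was added at 50nM. FDSS fluorescence was read 3 min; 15 concentrations, three runs.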

[14] = target: Muscarinic acetylcholine receptor M1 (Homo sapiens) (UniProt P11229); assay: Cholinergic receptor muscarinic 1 (CHRM1) small molecule agonists, cell-based qHTS assay (AID 1963589); further: nearly all actives have a fitted effect of over 35% in size
How it was run: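 Measures agonist-induced intracellular calcium rise. Stable human CHRM1 CHO line, 1 h dye load at 37 C, compounds from DMSO, kinetic fluorescence read.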

[15] = cAMP Responsive Elements (CRE) small molecule agonists, cell-based qHTS assay (AID 1963590)
How it was run: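 A CRE-responsive beta-lactamase reporter in HEK 293T cells was used. Treatment ran 3 h at 37 C; detection used LiveBLAzer B/G FRET substrate for 2 h at room temperature.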

[16] = cAMP Responsive Elements (CRE) small molecule antagonists, cell-based qHTS assay (AID 1963591; active means well fitted inhibition curve with a large enough effect in the signal ratio in the repeat runs, not every such curve was filed as active; the % refers to the signal ratio; further: potency means the concentration at half of the fitted maximal effect)
How it was run: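 HEK293T cells carrying a CRE-driven beta-lactamase reporter receive compound and NKH477 (0.25 uM final) for 3 h. Fluorescence from LiveBLAzer B/G FRET substrate is read after 2 h at room temperature.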

[17] = target: D(2) dopamine receptor (Homo sapiens) (UniProt P14416); assay: Dopamine D2 receptor (DRD2) small molecule agonists, cell-based qHTS assay (AID 1963594); further: nearly all actives have a fitted effect of over 35% in size; further: potency means the concentration at half of the fitted maximal effect
How it was run: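 HEK293 cells stably expressing human DRD2, pre-treated with PDE inhibitor Ro20-1724 (0.1 mM final) and compound 10 min at room temperature, then stimulated with NKH477 (200nM […]) for 30 min. cAMP read by HTRF (665/620 nm).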

[18] = target: D(2) dopamine receptor (Homo sapiens) (UniProt P14416); assay: Dopamine D2 receptor (DRD2) small molecule antagonists, cell-based qHTS assay (AID 1963595; active means well fitted inhibition curve with a large enough effect in the signal ratio in the repeat runs, with a control signal flat; the % refers to the signal ratio)
How it was run: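 Antagonism was scored as restored cAMP in HEK293-DRD2 cells. These cells were stimulated with 200 nM NKH477 and 12 nM quinpirole for 30 min at room temperature, in the presence of 0.1 mM Ro20-1724.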

[19] = target: 5-hydroxytryptamine receptor 2A (Homo sapiens) (UniProt P28223); assay: 5-hydroxytryptamine receptor 2A (HTR2A) small molecule agonists, cell-based qHTS assay (AID 1963587); further: nearly all actives have a fitted effect of over 30% in size; further: potency means the concentration at half of the fitted maximal effect
How it was run: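 CHO cells stably expressing human HTR2A, plated 18 h, loaded with calcium dye 1 h at 37 C. Agonist mode: compounds added and intracellular calcium fluorescence recorded kinetically for 2 min at 1 sec intervals.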

[20] = target: Beta-2 adrenergic receptor (Homo sapiens) (UniProt P07550); assay: Adrenergic beta2 receptor (ADRB2) small molecule antagonists, cell-based qHTS assay (AID 1963592); further: nearly all actives have a fitted effect of over 50% in size; further: potency means the concentration at half of the fitted maximal effect
How it was run: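 Cells (CHO, stable ADRB2 overexpression) incubated 18-20hr at 37C; compounds added from DMSO; agonist mix (1nM isoproterenol, 100uM IBMX, 25uM Ro-20-1724) added; 0.5hr RT; d2-cAMP and anti-cAMP-cryptate added; 1hr RT; 665/615 nm read.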

Measured: Potency

Sequence of Muscarinic acetylcholine receptor M1 (Homo sapiens) (P11229 whole entry, looked up): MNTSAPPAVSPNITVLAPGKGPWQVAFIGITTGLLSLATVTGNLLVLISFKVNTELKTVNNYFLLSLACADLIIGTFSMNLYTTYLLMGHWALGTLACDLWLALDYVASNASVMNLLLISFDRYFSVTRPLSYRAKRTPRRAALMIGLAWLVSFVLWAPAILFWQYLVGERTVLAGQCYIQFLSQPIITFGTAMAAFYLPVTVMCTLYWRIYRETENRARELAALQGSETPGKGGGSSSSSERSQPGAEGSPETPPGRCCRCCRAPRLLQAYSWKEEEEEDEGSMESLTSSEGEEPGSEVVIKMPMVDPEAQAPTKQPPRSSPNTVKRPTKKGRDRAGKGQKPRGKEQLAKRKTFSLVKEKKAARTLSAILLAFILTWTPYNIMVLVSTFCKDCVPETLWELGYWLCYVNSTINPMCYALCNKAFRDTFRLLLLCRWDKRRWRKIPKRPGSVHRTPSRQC
Sequence of Gonadotropin-releasing hormone receptor (Homo sapiens) (P30968 whole entry, looked up): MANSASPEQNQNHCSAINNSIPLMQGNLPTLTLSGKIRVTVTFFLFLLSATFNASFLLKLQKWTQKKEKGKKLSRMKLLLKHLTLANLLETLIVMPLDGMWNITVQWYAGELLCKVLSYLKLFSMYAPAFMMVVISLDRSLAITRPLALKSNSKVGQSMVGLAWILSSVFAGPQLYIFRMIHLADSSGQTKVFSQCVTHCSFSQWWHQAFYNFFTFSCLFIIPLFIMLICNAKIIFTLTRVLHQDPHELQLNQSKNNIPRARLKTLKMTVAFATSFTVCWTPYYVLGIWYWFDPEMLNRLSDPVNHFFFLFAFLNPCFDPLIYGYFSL
Sequence of KiSS-1 receptor (Homo sapiens) (Q969F8 whole entry, looked up): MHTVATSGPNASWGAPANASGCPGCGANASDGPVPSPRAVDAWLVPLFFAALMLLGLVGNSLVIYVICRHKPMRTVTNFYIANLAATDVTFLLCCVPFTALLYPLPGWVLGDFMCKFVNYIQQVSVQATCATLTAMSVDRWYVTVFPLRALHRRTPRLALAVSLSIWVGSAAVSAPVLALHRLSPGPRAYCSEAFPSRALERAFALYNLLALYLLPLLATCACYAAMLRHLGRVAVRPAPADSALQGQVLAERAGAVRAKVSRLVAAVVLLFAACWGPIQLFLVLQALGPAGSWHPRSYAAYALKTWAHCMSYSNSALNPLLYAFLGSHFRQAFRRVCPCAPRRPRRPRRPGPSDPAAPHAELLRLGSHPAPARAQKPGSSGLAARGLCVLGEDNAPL
Sequence of D(2) dopamine receptor (Homo sapiens) (P14416 whole entry, looked up): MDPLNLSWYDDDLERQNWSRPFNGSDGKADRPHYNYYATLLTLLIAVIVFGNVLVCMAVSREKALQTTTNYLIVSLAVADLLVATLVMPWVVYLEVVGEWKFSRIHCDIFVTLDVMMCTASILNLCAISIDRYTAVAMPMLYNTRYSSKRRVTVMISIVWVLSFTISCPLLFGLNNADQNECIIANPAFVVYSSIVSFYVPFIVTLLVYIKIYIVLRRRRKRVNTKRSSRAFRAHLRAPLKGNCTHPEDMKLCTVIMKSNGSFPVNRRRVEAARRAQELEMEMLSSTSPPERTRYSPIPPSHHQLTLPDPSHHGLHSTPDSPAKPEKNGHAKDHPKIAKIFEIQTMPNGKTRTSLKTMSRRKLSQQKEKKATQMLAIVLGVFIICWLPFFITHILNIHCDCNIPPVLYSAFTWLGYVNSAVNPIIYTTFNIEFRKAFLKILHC
Sequence of 5-hydroxytryptamine receptor 2A (Homo sapiens) (P28223 whole entry, looked up): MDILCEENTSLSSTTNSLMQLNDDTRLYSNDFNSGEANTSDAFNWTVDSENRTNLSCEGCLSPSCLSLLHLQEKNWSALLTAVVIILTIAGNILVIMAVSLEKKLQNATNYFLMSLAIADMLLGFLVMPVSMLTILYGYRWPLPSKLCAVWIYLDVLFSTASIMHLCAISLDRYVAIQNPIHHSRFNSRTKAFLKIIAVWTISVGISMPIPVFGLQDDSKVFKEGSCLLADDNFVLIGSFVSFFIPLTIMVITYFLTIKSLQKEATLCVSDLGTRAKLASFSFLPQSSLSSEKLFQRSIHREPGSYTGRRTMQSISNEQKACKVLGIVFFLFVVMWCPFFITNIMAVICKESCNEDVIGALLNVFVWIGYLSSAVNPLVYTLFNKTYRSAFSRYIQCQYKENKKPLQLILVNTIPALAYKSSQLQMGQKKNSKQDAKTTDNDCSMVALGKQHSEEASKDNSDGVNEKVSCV
Sequence of Beta-2 adrenergic receptor (Homo sapiens) (P07550 whole entry, looked up): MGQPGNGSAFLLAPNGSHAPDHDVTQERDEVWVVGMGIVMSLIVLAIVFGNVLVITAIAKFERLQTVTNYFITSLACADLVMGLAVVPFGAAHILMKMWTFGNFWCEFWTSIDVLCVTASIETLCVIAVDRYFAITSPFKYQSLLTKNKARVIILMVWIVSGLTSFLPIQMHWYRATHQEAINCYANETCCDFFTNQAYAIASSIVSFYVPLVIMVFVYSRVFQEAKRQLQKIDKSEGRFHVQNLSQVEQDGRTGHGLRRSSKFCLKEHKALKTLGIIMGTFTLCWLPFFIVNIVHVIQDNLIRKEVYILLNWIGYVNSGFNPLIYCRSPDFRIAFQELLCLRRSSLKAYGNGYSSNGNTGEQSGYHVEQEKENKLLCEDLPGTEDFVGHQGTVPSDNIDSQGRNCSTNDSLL

COc1cc(C[C@@H](C)N)c(OC)cc1Br
active: [13] 17.2 µM | [17] 3.96 µM
not listed: [19] | [20]
inactive: all other assays above

BrCCCCBr
not listed: [16]
inactive: all other assays above

CC(Cl)C(C)Cl (stereo unspecified)
not listed: [16]
inactive: all other assays above

CNC(C)Cc1ccc2c(c1)OCO2 (stereo unspecified)
active: [2] 84.3 µM | [12] 1.03 µM | [19] 0.602 µM
not listed: [20]
inactive: all other assays above

II
not listed: [18] | [19]
inactive: all other assays above

CC(C)(Cl)[N+](=O)[O-]
not listed: [16] | [17] | [19]
inactive: all other assays above

C[C@]12CC[C@H]3[C@@H](CCC4=CC(=O)CC[C@@]43C)[C@@H]1CC[C@@H]2C(=O)O
not listed: [15] | [16] | [17]
inactive: all other assays above

COc1cc(CCN)cc(OC)c1OC
active: [12] 0.182 µM | [19] 0.0752 µM
not listed: [20]
inactive: all other assays above

CCS(=O)(=O)C(C)(C)S(=O)(=O)CC
not listed: [13] | [17]
inactive: all other assays above

ClC(Cl)=C(Cl)Cl
not listed: [12] | [15] | [16]
inactive: all other assays above

COc1ccc(CN2CCNCC2)c(OC)c1OC
not listed: [12] | [13] | [14] | [19]
inactive: all other assays above

O=C(Cc1ccccc1)OCCc1ccccc1
not listed: [12] | [13] | [18] | [20]
inactive: all other assays above

CC1(c2ccc(Oc3ccccc3)cc2)OC(=O)N(Nc2ccccc2)C1=O (stereo unspecified)
active: [1] 27.5 µM | [13] 5.33 µM | [16] 61.5 µM
not listed: [12] | [20]
inactive: all other assays above

CCN(CC)CCOC(=O)C(O)(c1ccccc1)c1ccccc1
active: [19] 1.34 µM
not listed: [12] | [13] | [14]
inactive: all other assays above

CCOC(=O)CC(=O)CCl
active: [2] 68.6 µM
not listed: [11]
inactive: all other assays above

NC(=O)c1ccc(N)nc1
active: [10] 5.76 µM
not listed: [11]
inactive: all other assays above

CC(Cc1ccccc1)N(C)Cc1ccco1 (stereo unspecified)
not listed: [12] | [17]
inactive: all other assays above

Clc1ccc(C2(Cn3cncn3)CC(Br)CO2)c(Cl)c1 (stereo unspecified)
not listed: [12] | [15] | [18] | [19]
inactive: all other assays above

CC/C(=N\OC/C=C/Cl)C1=C(O)CC(C2CCOCC2)CC1=O (stereo unspecified)
not listed: [12] | [15] | [16]
inactive: all other assays above

C[C@H]1CNCCc2ccc(Cl)cc21
active: [20] 23.7 µM
not listed: [12] | [13] | [19]
inactive: all other assays above

O=S1(=O)OCCO1
not listed: [12] | [17] | [20]
inactive: all other assays above

CC1NCCOC1c1ccccc1 (stereo unspecified)
active: [17] 14.1 µM
not listed: [12] | [14] | [16] | [19]
inactive: all other assays above

[As]#[In]
not listed: [12]
inactive: all other assays above

O=c1oc2ccccc2c(O)c1C1CCCc2ccccc21 (stereo unspecified)
not listed: [12] | [20]
inactive: all other assays above

COC1CC(=C(c2cccs2)c2cccs2)C[N+](C)(C)C1 (stereo unspecified)
not listed: [12] | [13] | [17] | [18]
inactive: all other assays above

ClC=C(Cl)Cl
not listed: [12] | [19]
inactive: all other assays above

CCOC(=O)C1(c2ccccc2)CCN(CCc2ccc(N)cc2)CC1
not listed: [12] | [13] | [17]
inactive: all other assays above

NC(=O)C(Cl)Cl
not listed: [12] | [14] | [17]
inactive: all other assays above

CNC(C)Cc1ccccc1OC (stereo unspecified)
active: [19] 0.848 µM
not listed: [12] | [17]
inactive: all other assays above

CC(N)=S
not listed: [12] | [13] | [14] | [19]
inactive: all other assays above
